Where “and” joins values, the source holds several entries; their conditions need not be identical. Equal entries are not always repeated. Results filed as inconclusive are left out. A number with no mark means an inactive call. Calls of active or inactive are those of the source. Calls follow the shape of the dose curve; as a rule, active = well fitted inhibition curve with a large enough effect in the repeat runs; inconclusive = weak or mixed curves; inactive = no such curve, though single readings can be large or run the other way.

Consider 40 compounds from PubChem BioAssay (Tox21).
% is scaled to controls: 0 for no effect and ±100 for the full control effect; potency is read from the fitted curve at half-maximal effect.

The experiment can be described thus: qHTS assay to identify small molecule antagonists of the thyroid receptor (TR) signaling pathway (AID 743065). Also: nearly all actives have a fitted effect of over 55% in size. To be noted: GH3.TRE-Luc, T3-stimulated luciferase inhibition, 23.5 h; series mostly up to 70.3 µM; activity, negative = inhibition: at the top concentration. An excerpt: U.S. Tox21 Program National Center for Advancing Translational Sciences [NCATS] NIH Chemical Genomics Center [NCGC] U.S. Environmental Protection Agency [EPA] National Institutes of Environmental Health Sciences [NIEHS] National Toxicology Program [NTP] U.S. Food and Drug Administration [FDA] Tox21 Assay Overview: Thyroid receptor (TR), a nuclear hormone receptor, plays an important role in development, proliferation, differentiation, metabolism, brain function, and cardiovascular system. […] To profile the Tox21 10K compound library in TR signaling, a cell-based GH3-TRE-Luc assay (GH3.TRE-Luc cell line, developed by the laboratory of Dr. Albertinka J. Murk, Wageningen University) was used to measure the inhibition of TR. GH3 (rat pituitary tumor) cells stably expressing a TR activity sensor consisting of two TR response elements and a luciferase reporter gene.
Tox21 Assay Protocol Summary: GH3.TRE-Luc cells were dispensed at 1500 cells/4 uL/well into 1536-well white solid bottom plates using a Multidrop Combi dispenser (Thermo Fisher Scientific Inc., Waltham, MA). After the assay plates were incubated at 37 C for 4 hours, 23 nL of library compound or DMSO controls was transferred to the assay plates by a pintool station (Kalypsys, San Diego, CA), followed by addition of 1 ul of T3 (1 nM, final concentration in the wells) to stimulate TR transactivation. The assay plates were incubated at 37 C for 23.5 h, and then 1 uL of CellTiter-Fluor reagent (Promega, Madision, WI) of measuring cytotoxicity was added to each well using a Bioraptr Flying Reagent Dispenser (FRD) workstation (Beckman Coulter, Indianapolis, IN, USA). The plates were incubated at 37 C and 5% CO2 for additional 30 min, and fluorescence intensity was measured by a ViewLux plate reader (PerkinElmer, Shelton, CT). For measuring luciferase reporter gene activity, 4 uL of ONE-Glo Luciferase Assay reagent (Promega) was added to each well using a Bioraptr FRD (Beckman Coulter), followed by 30 min incubation at room temperature. The luminescence intensity of plates was recorded by a ViewLux plate reader (PerkinElmer, Shelton, CT).
Background: In qHTS, concentration-response curves come from the screen itself.
As for `CC(=O)S[C@@H]1CC2=CC(=O)CC[C@]2(C)[C@H]2CC[C@@]3(C)[C@@H](CC[C@@]34CCC(=O)O4)[C@H]12`, the Potency is 26.6 µM (active) and 27.3 µM (active).

In the case of `CCCC(=O)OC[C@@H](OC(=O)CCC)[C@@H](OC(=O)CCC)[C@H](Cn1c2nc(=O)[nH]c(=O)c-2nc2cc(C)c(C)cc21)OC(=O)CCC`, the Potency is 21.1 µM (active).

For the compound `Cc1cc2c(cc1C(F)(F)F)N(C(=O)Nc1ccc(Oc3cccnc3C)nc1)CC2`, the Potency was 22 µM (active).

As to `CC(=O)OCC(C)OC(C)=O` (stereo not given), the “activity, negative = inhibition” value is 19.6%.

On to `CC(C)(C)CC(C)(C)c1ccc(O)c(Cc2ccc(Cl)cc2Cl)c1`, for which the Potency was 6.68 µM (active).

As to `CCc1cc(Cc2cc(CC)c(N)c(CC)c2)cc(CC)c1N`, the Potency is 48.6 µM (active).

As for `Cc1cc(O)c(Cl)c(C)c1Cl`, the Potency was 24.3 µM (active).

Take `O=[N+]([O-])c1ccccc1Nc1ccccc1`: the “activity, negative = inhibition” value is 3.34%.

Take `Clc1ccc2nsnc2c1NC1=NCCN1`: the “activity, negative = inhibition” value is 6.34%.

Regarding `N/C(=N\N=C\c1ccc(Cl)cc1)N/N=C/c1ccc(Cl)cc1`, the Potency was 29.8 µM (active).

For `COc1ccc(-c2ccc3cc(C(=O)O)ccc3c2)cc1C12CC3CC(CC(C3)C1)C2`, the Potency was 1.33 µM (active).

For `O=[N+]([O-])c1cc(Cl)c(Cl)c(Cl)c1Cl`, the Potency is 60.9 µM (active).

Turning to `C=C(C)C(=O)OCC(O)COc1ccc(C(C)(C)c2ccc(OCC(O)COC(=O)C(=C)C)cc2)cc1` (stereo not given), the Potency is 61.1 µM (active).

With `OCCN(CCO)c1nc(N2CCCCC2)c2nc(N(CCO)CCO)nc(N3CCCCC3)c2n1`, the Potency is 23.7 µM (active).

On to `CC/C(=C(\c1ccc(O)cc1)c1ccc(OCCN(C)C)cc1)c1ccccc1`, for which the Potency was 12.2 µM (active).

With `Cc1cccc2c1cc1ccc3cccc4ccc2c1c34`, the “activity, negative = inhibition” value was 26.9% [at 95 µM].

As for `CNC(=O)c1ccccc1`, the “activity, negative = inhibition” value is -0.131%.

Consider `Cc1cc(N)c(S(=O)(=O)O)cc1Cl`, for which the “activity, negative = inhibition” value was -0.843% [at 95 µM].

With `CCCC/C=C/CCCCO`, the “activity, negative = inhibition” value was 0%.

For the compound `Oc1ccc(C2(c3ccc(O)cc3)CC3CC2C2CCCC32)cc1` (stereo not given), the Potency was 29.4 µM (active).

As for `CC1=C(C(=O)OC(C)C)C(c2cccc([N+](=O)[O-])c2)C(C(=O)OC2CN(C(c3ccccc3)c3ccccc3)C2)=C(N)N1` (stereo not given), the Potency was 2.98 µM (active).

For the compound `Clc1ccc2cc3ccccc3cc2c1`, the “activity, negative = inhibition” value is 4.06%.

Consider `NNc1nc(-c2ccccc2)cs1`, for which the Potency is 14.1 µM (active).

Consider `O=C(OCC(COC(=O)c1ccccc1)(COC(=O)c1ccccc1)COC(=O)c1ccccc1)c1ccccc1`, for which the “activity, negative = inhibition” value is -7.31%.

`C1CCCC1`: the “activity, negative = inhibition” value was 4.35%.

Regarding `NC(=NCCCCCCN=C(N)/N=C(\N)Nc1ccc(Cl)cc1)/N=C(\N)Nc1ccc(Cl)cc1`, the Potency is 6.06 µM (active) [middle of 5 runs].

As to `C[C@H](CCC(=O)O)[C@H]1CC[C@H]2[C@@H]3CC[C@@H]4C[C@H](O)CC[C@]4(C)[C@H]3CC[C@]12C`, the Potency is 17.2 µM (active) and 30.6 µM (active).

For the compound `[Cl][Bi]([Cl])([c]1ccccc1)([c]1ccccc1)[c]1ccccc1`, the Potency is 0.682 µM (active).

Take `CCCCCCCCCCCC(=O)NCCCN(C)C`: the Potency was 17.2 µM (active).

`C/C=C(\C)C(=O)OCc1ccccc1`: the “activity, negative = inhibition” value was -9.3%.

On to `CC1=NC(C)OC1C` (stereo not given), for which the “activity, negative = inhibition” value is -28.3%.

For `Oc1ccc(Cl)cc1Sc1cc(Cl)ccc1O`, the Potency is 5.96 µM (active) and 2.73 µM (active).

As to `O=C(O)c1cc(O)c2c(c1)C(=O)c1cccc(O)c1C2=O`, the “activity, negative = inhibition” value is 12.7% [at 95 µM].

Consider `Nc1ccccc1O`, for which the Potency is 42.7 µM (active).

As for `Nc1c(Cl)cc(Cl)cc1Cl`, the “activity, negative = inhibition” value is 44.1%.

In the case of `O=C(NO)C1(NS(=O)(=O)c2ccc(Oc3ccc(F)cc3)cc2)CCOCC1`, the “activity, negative = inhibition” value was -10.5%.

For `Clc1ccccc1C(c1ccccc1)(c1ccccc1)n1ccnc1`, the Potency is 3.59 µM (active) and 3.86 µM (active).

With `CCCCCCCCCCCCCCCS(=O)(=O)Oc1ccccc1`, the “activity, negative = inhibition” value is 12.4%.

On to `N=C1N=C(N)c2ccccc21`, for which the Potency was 15.4 µM (active).

In the case of `CCN(C(=O)N(CC)c1ccccc1)c1ccccc1`, the “activity, negative = inhibition” value was -4.43%.
